“And” between values parts separate entries of the source, which are not always exact repeats. Equal values may be shown once. Records with an inconclusive call do not appear. Entries that show only a call come without a potency. The source made the active and inactive calls. Unless noted, the call rests on the fitted dose curve; in most records, active means well fitted inhibition curve with a large enough effect; inconclusive means small, poorly fitted or top-dose-only effect; inactive means flat fitted curve, though single readings scatter.

In the first assay the test system is astro (control astrocytes). The experiment in a line: Drug repurposing screens with cells derived from glioblastoma tumor samples (AID 1345199). Further: nearly all actives have a fitted effect of over 40% in size. Further: potency means the concentration at half of the fitted maximal effect. The following applies: viability, ATP luminescence, 48 h; series mostly up to 45.9 µM. Put shortly: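 Four patient lines of CD133+ GBM neurospheres were screened at several concentrations; hits were retested in those lines plus three slower-growing GBM lines, using 48-hour treatment and ATP-based viability.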
Take `Cc1nnc(C(C)C)n1C1C[C@H]2CC[C@@H](C1)N2CC[C@H](NC(=O)C1CCC(F)(F)CC1)c1ccccc1` (some centres not stated): the Potency result is “inactive”. On the same count and under the same terms, for `O=C(NCCN1CCOCC1)c1ccc(Cl)cc1` the value was “inactive”; for `Cc1cccc(C)c1OCC(C)N` (configuration not stated), “inactive”; for `CCN(CC)C(=O)c1ccc(O)c(OC)c1`, “inactive”. Regarding `C[N+](C)(C)CCCCCC[N+](C)(C)C`, the Potency result was “inactive”. In the case of `CCN1CCC[C@H]1CNC(=O)c1cc(S(N)(=O)=O)ccc1OC`, the Potency result was “inactive”. Still for that read-out and setting: to `CCCNC(=O)NS(=O)(=O)c1ccc(Cl)cc1` belongs “inactive”; to `CCCCC1C(=O)N(c2ccccc2)N(c2ccccc2)C1=O`, “inactive”. In the case of `CCN(CC)CCNC(=O)c1ccc(N)cc1`, the Potency entry was “inactive”. Still for that read-out and setting: to `COc1cc2ncnc(Nc3ccc(F)c(Cl)c3)c2cc1OCCCN1CCOCC1` belongs 20 µM (active); to `CC(C)(C)c1ccc(C(O)CCCN2CCC(C(O)(c3ccccc3)c3ccccc3)CC2)cc1` (configuration not stated), 35.5 µM (active) and 20 µM (active); to `NC[C@@H]1O[C@@H](O[C@H]2[C@@H](O)[C@H](O[C@@H]3[C@@H](O)[C@@H](N)C[C@H](N)[C@H]3O[C@H]3O[C@H](CN)[C@@H](O)[C@@H](O)[C@H]3N)O[C@H]2CO)[C@H](N)[C@@H](O)[C@@H]1O`, “inactive”.

In the case of `Clc1ccc(Cn2c(CN3CCCC3)nc3ccccc32)cc1`, the Potency entry is “inactive”. As for `O=c1[nH]cnc2c1ncn2[C@H]1CC[C@@H](CO)O1`, the Potency entry is “inactive”. In the case of `CCOC(=O)O[C@]1(C(=O)OCCl)CC[C@@H]2[C@H]3CCC4=CC(=O)C=C[C@]4(C)[C@@H]3[C@@H](O)C[C@@]21C`, the Potency result is “inactive”. Still for that read-out and setting: to `CC/C(=C(\c1ccccc1)c1ccc(OCCN(C)C)cc1)c1ccccc1` belongs 25.1 µM (active); to `CN1[C@@H]2CCC[C@@H]1CC(NC(=O)c1nn(C)c3ccccc13)C2` (some centres not stated), “inactive”; to `OC[C@@H](O)[C@H](O)[C@H](O)[C@@H](O)CO`, “inactive”.

For `O=C(CCCCCCC(=O)Nc1ccccc1)NO`, the Potency is 10 µM (active) and 8.91 µM (active). On the same count and under the same terms, to `CC(C(=O)O)c1ccc(-c2ccccc2)c(F)c1` (configuration not stated) belongs “inactive”; to `NCCS`, “inactive”; to `O=C1NC(=O)C(c2ccccc2)(c2ccccc2)N1`, “inactive”.

As to `CC(=O)Oc1cc2c(s1)CCN(C(C(=O)C1CC1)c1ccccc1F)C2` (configuration not stated), the Potency entry is “inactive”. In the case of `O=C(O)CCc1nc(-c2ccccc2)c(-c2ccccc2)o1`, the Potency entry was “inactive”. `CC1(C)O[C@H]2C[C@@H]3[C@H]4CCC5=CC(=O)C=C[C@]5(C)[C@@]4(F)[C@@H](O)C[C@]3(C)[C@]2(C(=O)CO)O1`: the Potency result was “inactive”. Still for that read-out and setting: for `O=C1NCC2(CCN(CCc3ccccc3)CC2)O1` the value was “inactive”. Consider `CCN(CC)CCOC(=O)c1ccc(N)cc1`, for which the Potency result is “inactive”.

As to `CN(C)c1cc(NC(=O)CNC(C)(C)C)c(O)c2c1C[C@@H]1C[C@H]3[C@H](N(C)C)C(=O)C(C(N)=O)=C(O)[C@@]3(O)C(=O)C1=C2O`, the Potency entry is “inactive”. Take `Cc1cnc(C(=O)O)c[n+]1[O-]`: the Potency entry was “inactive”. As to `N#C[C@H]1C[C@H]2C[C@@H]2N1C(=O)[C@@H](N)C12CC3CC(CC(O)(C3)C1)C2`, the Potency entry was “inactive”.

With `CC(C)OC(=O)C(C)(C)Oc1ccc(C(=O)c2ccc(Cl)cc2)cc1`, the Potency entry is “inactive”. For the compound `C[C@@H](O)[C@H]1C(=O)N2C(C(=O)O)=C(S[C@@H]3CN[C@H](C(=O)N(C)C)C3)[C@H](C)[C@H]12`, the Potency result was “inactive”.

For the compound `CC(=O)CCCCn1c(=O)c2c(ncn2C)n(C)c1=O`, the Potency result was “inactive”.

`CC(C)NCC(O)COc1cccc2[nH]ccc12` (configuration not stated): the Potency result is “inactive”. Consider `C[N+]1(C)[C@@H]2CC(OC(=O)[C@H](CO)c3ccccc3)C[C@H]1[C@H]1O[C@@H]12` (some centres not stated), for which the Potency result was “inactive”. Turning to `NC(N)=Nc1nc(CSCC/C(N)=N/S(N)(=O)=O)cs1`, the Potency entry is “inactive”. Take `COC(=O)[C@@H]1[C@H]2C[C@H]3c4[nH]c5ccccc5c4CCN3C[C@@H]2CC[C@@H]1O`: the Potency result was “inactive”. `COc1ccccc1N1CCN(CCCNc2cc(=O)n(C)c(=O)n2C)CC1`: the Potency entry is “inactive”.

The next assay deals with Nuclear receptor subfamily 1 group I member 2 (Rattus norvegicus) (UniProt Q9R1A7). The experiment in a line: qHTS assay for small molecule activators of the rat pregnane X receptor (rPXR) signaling pathway (AID 651751; call rule not given here). The following applies: rPXR reporter cells, luciferase (One-Glo), 24 h. A general note: Quantitative high-throughput screening tests each substance at several concentrations.
Sequence of Nuclear receptor subfamily 1 group I member 2 (Rattus norvegicus) (Q9R1A7 whole entry, looked up): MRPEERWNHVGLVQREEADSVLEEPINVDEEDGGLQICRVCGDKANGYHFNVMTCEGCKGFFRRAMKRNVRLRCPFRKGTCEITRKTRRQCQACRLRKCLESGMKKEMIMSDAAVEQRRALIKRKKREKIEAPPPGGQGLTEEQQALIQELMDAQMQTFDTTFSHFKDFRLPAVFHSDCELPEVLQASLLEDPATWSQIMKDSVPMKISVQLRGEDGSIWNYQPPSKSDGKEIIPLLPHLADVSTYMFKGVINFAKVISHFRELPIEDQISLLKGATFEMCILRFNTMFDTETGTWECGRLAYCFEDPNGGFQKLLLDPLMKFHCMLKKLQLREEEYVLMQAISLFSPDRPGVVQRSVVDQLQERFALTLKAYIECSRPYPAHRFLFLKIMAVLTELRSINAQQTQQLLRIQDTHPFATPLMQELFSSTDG
Consider `CCCNC(=O)NS(=O)(=O)c1ccc(Cl)cc1`, for which the max response was -5.97% (inactive) and -1.04% (inactive). In the case of `O=c1[nH]cnc2c1ncn2[C@H]1CC[C@@H](CO)O1`, the max response is -1.01% (inactive) and 3.56% (inactive). Turning to `O=C1NC(=O)C(c2ccccc2)(c2ccccc2)N1`, the max response is -3.01% (inactive) and 3.12% (inactive) and 2.23% (inactive). Consider `CC(C)OC(=O)C(C)(C)Oc1ccc(C(=O)c2ccc(Cl)cc2)cc1`, for which the max response was -0.28% (inactive).
